The values below come from PubChem BioAssay AID652154 (Broad Institute, 2013).

Structures are written as SMILES. “And” between values parts separate entries of the source, which are not always exact repeats. Identical values can stand only once. In all, about 360,000 compounds went through this assay and about 4,200 (1.2%) were called active. The full list was thinned out, with actives kept by preference. Values without a mark were called inactive.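 Rule for the calls: active = mean replicate inhibition at least 60% with every replicate also reaching 60%; inconclusive = only one of the two criteria is met; inactive = mean below 60% and not all replicates reaching 60%.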

This test can be described thus: inhibitors of PAX8-driven TPO luciferase reporter, primary screen, RMG-I cells, single concentration (AID 652154).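 Note: luciferase light reporting Pax8 driven TPO promoter activity; plate controls were median of neutral control wells for no effect and mitoxantrone controls for full effect.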 The note with it: SteadyGlo, 24 h, at 12.6 µM, stronger effect = higher value. For orientation: A reporter such as luciferase makes a cellular process visible.
Consider `CC1=CC(=Cc2sc3ccccc3[n+]2C)C=C(C)O1`, for which the inhibition was 74.9% (active).

As for `O=C(Cc1ccncc1)N1CCCCN2[C@@H](CO)[C@H](c3ccc(C#CC4(O)CCCC4)cc3)[C@@H]2C1`, the inhibition was -6.83%.

As to `COc1ccc(C#Cc2ccc([C@H]3[C@H](CO)N4CCCCN(C(=O)Cc5ccccc5)C[C@@H]34)cc2)cc1`, the inhibition was -13.5%.

`COC(=O)[C@@H]1[C@@H](CO)[C@@H]2Cn3c(ccc(-c4cccc(C(=O)N(C)C)c4)c3=O)[C@H]1N2C(=O)NC(C)C`: the inhibition was -0.877%.

`O=S(=O)(c1ccccc1)N1CCC2CCNC2C1` (stereo not given): the inhibition was -15.4%.

For `O=c1[nH]c2ccccc2n1C1CCN(C(c2ccccc2)c2nnnn2Cc2ccccc2)CC1` (stereo not given), the inhibition is 82.1% (active).

On to `CCC(C)(O)C(=O)OC1C(=O)OC2CC3C(C)=CC(=O)C(O)C3(C)C3C4(O)OCC23C1C(C)C4O` (stereo not given), for which the inhibition is 96.4% (active).

For the compound `COc1cccc(-c2ccc3n(c2=O)C[C@H]2[C@H](CO)[C@@H](C(=O)O)[C@@H]3N2C(=O)c2cnccn2)c1`, the inhibition is -1.69%.

With `COc1cccc(-c2ccc3n(c2=O)C[C@@H]2[C@@H](CO)[C@H](C(=O)O)[C@H]3N2C(=O)c2cnccn2)c1`, the inhibition was 1.83%.

Regarding `CCOC(=O)[C@]12Cc3ccccc3[C@H]1N(C1CCCCC1)C(=O)c1cc(OC)ccc12`, the inhibition was 49.5%.

For `COC(=O)C[C@H]1CC[C@H]2NC[C@@H](O)COC[C@@H]2O1`, the inhibition was 2.02% and -13.9%.

Consider `Brc1ccc2c(c1)CNCc1cnnn1-2`, for which the inhibition was -19.7%.

Consider `O=c1[nH]c2ccccc2n1C1CCN(C(c2ccnc3ccccc23)c2nnnn2Cc2ccccc2)CC1` (stereo not given), for which the inhibition is -10.5%.

Regarding `C/C=C/c1ccc(C2[C@@H]3CN(S(C)(=O)=O)C[C@H]2N3)cc1` (stereo not given in full), the inhibition is 9.75%.

In the case of `COC(=O)C1=C(c2ccc(F)cc2OCc2ccccc2)C[C@@H]2CC[C@H]1N2C(=O)NCc1ccc(Cl)cc1`, the inhibition was 24.6%.

Consider `OC[C@@H]1[C@H]2c3ccccc3NC[C@H]2N1Cc1cccnc1`, for which the inhibition was 2.56%.

As to `COC(=O)[C@H]1[C@H](CO)[C@H]2Cn3c(ccc(-c4cccc(F)c4)c3=O)[C@@H]1N2Cc1ccccc1`, the inhibition is 7.46%.

As for `N#Cc1cccc(-c2ccc([C@H]3[C@@H](CO)N4CCCCN(C(=O)Cc5cccnc5)C[C@@H]34)cc2)c1`, the inhibition was -12%.

Consider `O=C(Cc1cccnc1)N1CCCCN2[C@@H](CO)[C@H](c3ccc(C#CC4CCCC4)cc3)[C@@H]2C1`, for which the inhibition was -34.4%.

`COC(=O)C1=C(c2ccc(F)cc2OCc2ccccc2)C[C@@H]2CC[C@H]1N2C(=O)NCc1ccc(OC)c(OC)c1`: the inhibition was 21.7%.

On to `COC(=O)C1=C(c2ccc(F)cc2OCc2ccccc2)C[C@@H]2CC[C@H]1N2C(=O)NCc1ccc(C(C)(C)C)cc1`, for which the inhibition was 79% (active).

In the case of `O=C(Cc1ccncc1)N1CCCCN2[C@@H](CO)[C@H](c3ccc(-c4ccncc4)cc3)[C@@H]2C1`, the inhibition was 6.85%.

Consider `O=C(Cc1ccccc1)N1CCCCN2[C@H](C1)[C@H](c1ccc(C#CC3(O)CCCC3)cc1)[C@@H]2CO`, for which the inhibition is 12.4%.

With `COc1ccc(-n2nnnc2C(c2cccc3ccccc23)N2CCC(n3c(=O)[nH]c4ccccc43)CC2)cc1` (stereo not given), the inhibition is 63.7% (active).

As to `CCOC(=O)[C@]12Cc3cc(OC)ccc3[C@H]1N(C(C)C)C(=O)c1ccccc12`, the inhibition was -13.7%.

On to `COc1cccc(C(c2nnnn2-c2ccc3c(c2)OCCO3)N2CCC3(CC2)C(=O)NCN3c2ccccc2)c1OC` (stereo not given), for which the inhibition was -8.19%.

Turning to `CCOC(=O)[C@@H]1[C@@H]2NC(=O)N[C@@]1(C)Oc1ccccc12`, the inhibition is 8.82% and -6.19%.

Take `C/C=C/c1ccc([C@H]2[C@H](CO)N3CCCCN(C(=O)Cc4ccncc4)C[C@@H]23)cc1`: the inhibition is 11.3%.

Consider `CN(C)CC1Oc2ccccc2OC1(O)c1ccccc1` (stereo not given), for which the inhibition was 78.4% (active).

As to `CS(=O)(=O)N1CCC2CCNC2C1` (stereo not given), the inhibition is -27.9%.

With `O=C(O)[C@H]1[C@H](CO)[C@H]2Cn3c(ccc(-c4ccccc4)c3=O)[C@@H]1N2S(=O)(=O)c1ccccc1F`, the inhibition is -5.43%.

As for `CCOc1ccc(-c2cc(C)[n+](CCN(CC)CC)c(-c3ccc(OCC)cc3)c2)cc1`, the inhibition was 87.4% (active).

For the compound `O=C(Cc1ccccn1)N1CCCCN2[C@@H](CO)[C@@H](c3ccc(C#Cc4ccccc4)cc3)[C@@H]2C1`, the inhibition was 9.59%.

With `COc1cccc(-c2ccc([C@H]3[C@H]4CN(C(=O)Cc5ccncc5)CCCCN4[C@H]3CO)cc2)c1`, the inhibition is 47.9%.

`Cc1cc(N2CCNC[C@@H]2C)ccc1N1CC[C@H](O)C1`: the inhibition was 1.43%.

In the case of `COc1cc(OC)cc(C(=O)NCCN2CCC3(CC2)C(=O)NCN3c2ccccc2)c1`, the inhibition was -21.4%.

As for `COC(=O)C[C@@H]1CC[C@@H]2NC[C@@H](O)COC[C@H]2O1`, the inhibition is 2.66%.

Take `CCCCCCCCCCCCn1ccc(=N)cc1`: the inhibition was 101% (active).

For the compound `O=C1NCN(c2ccccc2)C12CCN(C(c1cccs1)c1nnnn1C1CCCCC1)CC2` (stereo not given), the inhibition was -2.94%.

In the case of `CC(=CCOc1ccc2ccc(=O)oc2c1)C1=CC(=O)C(C)(C)O1`, the inhibition is 108% (active).

As for `COC(=O)C1=C(c2ccc(OCc3ccccc3)cc2)C[C@@H]2CC[C@H]1N2C(=O)NCc1cccc(F)c1`, the inhibition is 5.35%.

`C/C=C/c1ccc(C2[C@@H]3CN(Cc4cncnc4)C[C@H]2N3)cc1` (stereo not given in full): the inhibition was -5.53%.

Take `COC(=O)C1=C(c2ccc(F)cc2OCc2ccccc2)C[C@@H]2CC[C@H]1N2C(=O)NCc1ccc2[nH]ccc2c1`: the inhibition was 89% (active).

Turning to `O=C(Cc1ccccn1)N1CCCCN2[C@H](C1)[C@H](c1ccc(-c3ccccc3F)cc1)[C@@H]2CO`, the inhibition was 19.2%.

`CSCCC(c1nnnn1C(C)(C)C)N1CCC(n2c(=O)[nH]c3ccccc32)CC1` (stereo not given): the inhibition was 32.9%.

Regarding `O=C(O)[C@@H]1[C@@H](CO)[C@@H]2Cn3c(ccc(-c4ccccc4F)c3=O)[C@H]1N2C(=O)c1cccnc1`, the inhibition is -13.1%.

As for `COC(=O)[C@@H]1[C@@H](CO)[C@@H]2Cn3c(ccc(-c4ccc(F)cc4)c3=O)[C@H]1N2C(C)=O`, the inhibition was -4.95%.

Turning to `O=C(Cc1ccncc1)N1CCCCN2[C@H](CO)[C@@H](c3ccc(C#CC4(O)CCCC4)cc3)[C@H]2C1`, the inhibition is -4.86%.

As for `O=C(Cc1ccccc1)N1CCCCN2[C@H](CO)[C@H](c3ccc(C#Cc4ccccc4)cc3)[C@H]2C1`, the inhibition is 0.0955%.

Turning to `COC(=O)C1=C(c2ccccc2OCc2ccccc2)C[C@@H]2CC[C@H]1N2C(=O)NCc1ccc(OC)cc1`, the inhibition was 15%.

One may read the inhibition as the change of the read-out against control, counted positive when it falls.
